Where “and” joins values, the source holds several entries; their conditions need not be identical. Equal entries are not always repeated. In all, about 5,500 compounds went through this assay and about 2,000 (36%) were called active. Another 18% or so got no clear call; they are omitted. Rule as the data show it: active = normalized growth mostly below about 0.91 (no sharp cut-off); inconclusive = no clear call, values can overlap the other calls; inactive = mostly above about 0.92. Some of the results follow.
Assay: chemical genetic growth profiling, strain panel (AID 1159580);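 also: tested at 20 µM; growth read once vehicle control cultures reached saturation at 30 °C; 1 = growth at the plate median or of vehicle wells; lower values mean less growth of the strain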
Conditions: S. cerevisiae deletion strains, growth OD

Measured: normalized growth

Oc1ccc(/C=C/c2cc(O)cc(O)c2)cc1
0.406 (active) and 1.01 (inactive): locus YJL095W, strain BCK1, stronger effect = lower value
active: locus YDL192W, strain arf1, stronger effect = lower value 0.865 | locus YDR101C, strain arx1, stronger effect = lower value 0.873 | locus YDR137W, strain rgp1, stronger effect = lower value 0.681 | locus YDR195W, strain ref2 1.18 [resistant] | locus YDR502C, strain sam2, stronger effect = lower value 0.895 | locus YGL078C, strain dbp3, stronger effect = lower value 0.895 | locus YGL086W, strain mad1, stronger effect = lower value 0.897
inactive: locus YAL013W, strain DEP1, stronger effect = lower value 0.972 and 1.02 | locus YAL021C, strain ccr4, stronger effect = lower value 0.995 | locus YAL026C, strain drs2, stronger effect = lower value 0.978 | locus YAL030W, strain snc1, stronger effect = lower value 0.99 | locus YAL040C, strain CLN3, stronger effect = lower value 0.987 | locus YBL061C, strain skt5, stronger effect = lower value 0.992 | locus YBR009C, strain hhf1, stronger effect = lower value 0.968 | locus YBR021W, strain FUR4, stronger effect = lower value 0.961 | locus YBR023C, strain chs3, stronger effect = lower value 0.99 | locus YBR171W, strain sec66, stronger effect = lower value 1.01 | locus YBR229C, strain ROT2, stronger effect = lower value 1.02 | locus YBR231C, strain swc5, stronger effect = lower value 0.988 | locus YBR279W, strain paf1, stronger effect = lower value 0.988 | locus YCL011C, strain gbp2, stronger effect = lower value 0.996 | locus YCL016C, strain dcc1, stronger effect = lower value 0.99 | locus YCL029C, strain bik1, stronger effect = lower value 0.929 | locus YCL061C, strain MRC1 (second series), stronger effect = lower value 0.987 | locus YCL061C, strain MRC1, stronger effect = lower value 0.99 | locus YCL069W, strain vba3, stronger effect = lower value 1.01 | locus YCR088W, strain abp1, stronger effect = lower value 1 | locus YDL005C, strain med2, stronger effect = lower value 0.999 | locus YDL035C, strain GPR1, stronger effect = lower value 0.939 | locus YDL040C, strain nat1, stronger effect = lower value 0.982 | locus YDL074C, strain BRE1, stronger effect = lower value 0.867 | locus YDL101C, strain DUN1, stronger effect = lower value 0.999 | locus YDL134C, strain PPH21, stronger effect = lower value 0.982 | locus YDL185W, strain tfp1, stronger effect = lower value 0.939 | locus YDR001C, strain nth1, stronger effect = lower value 0.999 | locus YDR069C, strain doa4, stronger effect = lower value 0.988 | locus YDR150W, strain NUM1, stronger effect = lower value 0.985 | locus YDR159W, strain sac3, stronger effect = lower value 0.954 | locus YDR162C, strain NBP2, stronger effect = lower value 0.948 | locus YDR297W, strain sur2, stronger effect = lower value 0.977 | locus YDR318W, strain mcm21, stronger effect = lower value 0.983 | locus YDR334W, strain swr1, stronger effect = lower value 0.997 | locus YDR335W, strain msn5, stronger effect = lower value 1.01 | locus YDR363W, strain ESC2, stronger effect = lower value 1.01 | locus YDR388W, stronger effect = lower value 0.962 | locus YDR392W, strain spt3, stronger effect = lower value 0.842 | locus YEL003W, strain gim4, stronger effect = lower value 0.992 | locus YEL037C, strain rad23, stronger effect = lower value 1.01 | locus YEL061C, strain CIN8 (second series), stronger effect = lower value 1.01 | locus YEL061C, strain CIN8, stronger effect = lower value 0.986 | locus YER002W, strain NOP16, stronger effect = lower value 0.98 | locus YER015W, strain faa2, stronger effect = lower value 0.986 | locus YER016W, strain bim1, stronger effect = lower value 0.994 | locus YER110C, stronger effect = lower value 0.98 | locus YER111C, strain swi4, stronger effect = lower value 1.01 | locus YER155C, strain BEM2 (second series), stronger effect = lower value 0.986 | locus YER155C, strain BEM2, stronger effect = lower value 1.02 | locus YER167W, strain BCK2, stronger effect = lower value 1.01 | locus YFR010W, strain ubp6, stronger effect = lower value 0.984 | locus YGL167C, strain pmr1, stronger effect = lower value 0.978 | locus YGL173C, strain kem1, stronger effect = lower value 0.994 | locus YGL227W, strain vid30, stronger effect = lower value 0.991 | locus YGL240W, strain doc1, stronger effect = lower value 1 | locus YGL248W, strain PDE1, stronger effect = lower value 0.965 | locus YGL253W, strain hxk2, stronger effect = lower value 0.968 | locus YGR078C, strain PAC10, stronger effect = lower value 0.959 | locus YGR135W, strain pre9, stronger effect = lower value 0.936 | locus YGR252W, strain gcn5, stronger effect = lower value 0.853 | locus YHR013C, strain ard1, stronger effect = lower value 1.04 | locus YHR027C, strain rpn1, stronger effect = lower value 0.989 | locus YHR079C, strain IRE1 (second series), stronger effect = lower value 0.981 | locus YHR079C, strain IRE1, stronger effect = lower value 0.978 | locus YHR094C, strain hxt1, stronger effect = lower value 0.981 | locus YHR129C, strain ARP1, stronger effect = lower value 0.972 | locus YHR142W, strain chs7, stronger effect = lower value 0.987 | locus YHR200W, strain rpn10, stronger effect = lower value 0.93 | locus YIL066C, strain RNR3, stronger effect = lower value 0.987 | locus YIL073C, strain SPO22, stronger effect = lower value 0.896 | locus YIL125W, strain kgd1, stronger effect = lower value 0.952 | locus YIR030C, strain dcg1, stronger effect = lower value 0.964 | locus YJL092W, strain hpr5, stronger effect = lower value 0.995 | locus YJL095W, strain BCK1 (second series), stronger effect = lower value 0.987 | locus YJL115W, strain asf1, stronger effect = lower value 1 | locus YJL129C, strain trk1, stronger effect = lower value 0.903 | locus YJL134W, strain LCB3, stronger effect = lower value 1.01 | locus YJL154C, strain vps35, stronger effect = lower value 1 | locus YJL164C, strain tpk1, stronger effect = lower value 1.01 | locus YJL166W, strain qcr8, stronger effect = lower value 0.998 | locus YJL168C, strain set2, stronger effect = lower value 0.973 | locus YJL187C, strain SWE1 (second series), stronger effect = lower value 0.934 | locus YJL187C, strain SWE1, stronger effect = lower value 0.986
0.892 (active) and 0.981 (inactive): locus YHR030C, strain SLT2, stronger effect = lower value

Source: PubChem BioAssay AID1159580 (chemical genetic matrix, 2015)
